Measurements from the supplement of paper PMC7156485.
± gives the standard deviation of the averaged measurements.

Tests used:
Settings in all cases: concentration: 10 µM; 24 h
HCC1569 [1] = experiment: cell number relative to DMSO (% of DMSO); higher = more cells (less growth inhibition / toxicity)
Summary of the method: (§1)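 For HCC1569 and TDF cells, compounds at 10 µM were applied for 24 h at 37 °C in triplicate in 384-well plates. Cells were fixed in 3.7% formaldehyde, stained for H1.0 and with DAPI, and imaged at ×10 over six fields per well. The endpoint, H1.0 nuclear intensity or cell number, is shown as percent of the plate control using the median of replicates. Positional effects were smoothed for HCC1569 only.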

TDF [2] = experiment: as above
Summary of the method: as §1

TDF [3] = experiment: H1.0 immunofluorescence intensity relative to DMSO (% of DMSO); higher = stronger H1.0 induction, active = 120 or more
Summary of the method: as §1

HCC1569 [4] = experiment: H1.0 immunofluorescence intensity relative to DMSO (% of DMSO); higher = stronger H1.0 induction, active = 140 or more
Summary of the method: as §1
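Wherever H1.0 immunofluorescence intensity relative to DMSO is given: TDF is a line of transformed human dermal fibroblasts of mesenchymal origin.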
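Wherever cell number relative to DMSO is given: TDF denotes transformed human dermal fibroblasts of mesenchymal origin.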

Structure (SMILES) | cell number (HCC1569 [1]) | cell number (TDF [2]) | H1.0 immunofluorescence intensity (TDF [3]) | H1.0 immunofluorescence intensity (HCC1569 [4])
O=C(O)C(=O)c1cn(Cc2ccccc2)c2ccc(-c3ccc(OC(F)(F)F)cc3)cc12 | 99.9 | 106 | 94 (inactive) | 99.4 (inactive)
CCS(=O)(=O)Nc1cccc(C(=C2CCCCC2)c2cnc[nH]2)c1 | 99.6 | 101 | 94.6 (inactive) | 92.5 (inactive)
Br.CCCN1CCc2cc(O)cc3c2C1Cc1ccc(O)c(O)c1-3 (stereo not drawn) [R(-)-2,10,11-Trihydroxy-N-propylnoraporphine hydrobromide] | 95.1 | 110 | 89.2 (inactive) | 100 (inactive)
NCC(CC(=O)O)c1ccc(Cl)cc1 (racemic) | 99.3 | 112 | 94.3 (inactive) | 99.1 (inactive)
CC12CCC(O)CC1CCC1C2CCC2(C)C(C3=CC(=O)OC3)C(O)CC12O (stereo unspecified) [Gitoxigenin] | 104 | 73.1 | 103 (inactive) | 81.4 (inactive)
CCCN(CCC)C(=O)Cc1c(-c2ccc(Cl)cc2)nc2c(Cl)cc(Cl)cn12 | 103 | 105 | 102 (inactive) | 100 (inactive)
Cc1c(C(=O)Nc2cccc(C(F)(F)F)c2)cc(-c2ccccc2)n1CCCN1CCOCC1 | 92.8 | 94.3 | 95 (inactive) | 115 (inactive)
Cl.NCCc1ccc(O)cc1 [4-Hydroxyphenethylamine hydrochloride] | 96.2 | 100 | 96.7 (inactive) | 100 (inactive)
CCC1(C2=NCCN2)Cc2ccccc2O1.Cl (stereo unspecified) [Efaroxan hydrochloride] | 103 | 105 | 93.1 (inactive) | 94 (inactive)
C[N+]1(C)CCN(c2ccccc2)CC1.[I-] [1,1-Dimethyl-4-phenyl-piperazinium iodide] | 99 | 93 | 95.8 (inactive) | 109 (inactive)
CN1CC(CO)C=C2c3cccc4[nH]cc(c34)CC21 (stereo unspecified) [Lysergol] | 100 | 106 | 102 (inactive) | 87.6 (inactive)
CCCCCC=CCC=CCC=CCC=CCCCC(=O)NCC(=O)O [N-Arachidonylglycine] | 108 | 98.1 | 95.7 (inactive) | 95.8 (inactive)
O=C(O)c1cc[c]([Hg][Cl])cc1 [4-Chloromercuribenzoic acid] | 102 | 111 | 91.8 (inactive) | 92.6 (inactive)
CS(=O)(=O)O.Oc1ccc2c3c1OC1c4oc5ccccc5c4CC4(O)C(C2)N(CC2CC2)CCC314 (stereo unspecified) [Naltriben methanesulfonate] | 98.1 | 105 | 92.4 (inactive) | 105 (inactive)
CC1C=CC=CCCC=CC=CC=CC=CC(OC2OC(C)C(O)C(N)C2O)CC2OC(O)(CC(O)C(O)CCC(O)CC(O)CC(O)CC(=O)OC(C)C(C)C1O)CC(O)C2C(=O)O (stereo unspecified) [Nystatin] | 101 | 105 | 103 (inactive) | 104 (inactive)
CCCCCC=CCC=CCCCCCCCC(=O)NCCO [Anandamide (18:2,n-6)] | 100 | 108 | 99.1 (inactive) | 94.4 (inactive)
CCC(C)C=C(C)C=CC1=CC2=C(Cl)C(=O)C(C)(OC(C)=O)C(=O)C2=CO1 (stereo unspecified) [Sclerotiorin] | 97.9 | 96.1 | 95.7 (inactive) | 95.1 (inactive)
CCCCCCCCCCCCCCCCOCC(O)COP(=O)([O-])OCC[N+](C)(C)C (stereo unspecified) | 101 | 105 | 97.4 (inactive) | 104 (inactive)
CC(=O)NC1CN2CCC(O)C2C(O)C1O (stereo unspecified) [6-Acetamido-6-deoxy-castanospermine] | 103 | 103 | 97.2 (inactive) | 87.4 (inactive)
NC(N)=Nc1ccc2[nH]c3c(c2c1)CC1(O)C2Cc4ccc(O)c5c4C1(CCN2CC1CC1)C3O5.O=C(O)C(F)(F)F.O=C(O)C(F)(F)F (stereo unspecified) [Guanidinyl-naltrindole di-trifluoroacetate] | 93.6 | 83.5 | 104 (inactive) | 115 (inactive)
CCCN(CCC)C1CCc2cccc(O)c2C1 (racemic) | 101 | 88.4 | 98 (inactive) | 86.9 (inactive)
Cl.NCCc1c[nH]c2ccccc12 [Tryptamine hydrochloride] | 99.1 | 98.5 | 95.5 (inactive) | 97.2 (inactive)
CC1OC(=O)C(C(C)C)NC(=O)C(C(C)C)OC(=O)C(C(C)C)NC(=O)C(C)OC(=O)C(C(C)C)NC(=O)C(C(C)C)OC(=O)C(C(C)C)NC(=O)C(C)OC(=O)C(C(C)C)NC(=O)C(C(C)C)OC(=O)C(C(C)C)NC1=O (stereo unspecified) [Valinomycin] | 65 | 56.8 | 108 (inactive) | 174 (active)
COc1cc(=O)oc(C=CC=CC=CC(C)=CC2(C)OC(C)C(C)(O)C2O)c1C (stereo unspecified) [Citreoviridin] | 36.3 | 38.6 | 123 (active) | 77.4 (inactive)
CN1CCN(c2ccc3ccccc3n2)CC1.O=C(O)C=CC(=O)O.O=C(O)C=CC(=O)O [Quipazine, N-methyl-, dimaleate] | 102 | 104 | 93 (inactive) | 89.8 (inactive)

Structure (SMILES) | cell number (HCC1569 [1]) | cell number (TDF [2]) | H1.0 immunofluorescence intensity (TDF [3]) | H1.0 immunofluorescence intensity (HCC1569 [4])
Cc1c2ccncc2c(C)c2c1[nH]c1ccccc12 [Ellipticine] | 69.4 ± 8.6 | 39.3 ± 6.6 | 104 (inactive) | 194 (active)
O=[N+]([O-])c1ncc[nH]1 [Azomycin] | 100 | 92.6 | 97.8 (inactive) | 93.7 (inactive)
CNCCc1ccc(O)c(O)c1.Cl [N-Methyldopamine hydrochloride] | 105 | 92.2 | 95.3 (inactive) | 94 (inactive)
CC(Cc1ccc(OCC(=O)[O-])cc1)NCC(O)c1cccc(Cl)c1.[Na+] (stereo unspecified) | 104 | 110 | 89.5 (inactive) | 88.6 (inactive)
CC1CN(C2CCC(C#N)(c3ccc(F)cc3)CC2)CCC1(C(=O)O)c1ccccc1.Cl (stereo unspecified) [Levocabastine.HCl] | 102 | 103 | 102 (inactive) | 115 (inactive)
CNCC(O)c1ccc(O)cc1 (racemic) | 108 | 111 | 91 (inactive) | 103 (inactive)
COc1cccc2c1cc([N+](=O)[O-])c1c(C(=O)O)cc3c(c12)OCO3 [Aristolochic acid A] | 102 | 110 | 98.4 (inactive) | 91.2 (inactive)
CC12CCC(O)CC1CCC1C2CCC2(C)C(c3ccc(=O)oc3)CCC12O (stereo unspecified) [Bufalin] | 52.7 | 45 | 114 (inactive) | 107 (inactive)
CCOC(=O)c1ncn2c1C1CCCN1C(=O)c1cc(OC)ccc1-2 (stereo unspecified) | 103 | 108 | 88.2 (inactive) | 102 (inactive)
CCCCCCC1C(=O)OC(C)C(NC(=O)c2cccc(NC=O)c2O)C(=O)OC(C)C1OC(=O)CC(C)C (stereo unspecified) [Antimycin A1] | 73.6 | 66.5 | 113 (inactive) | 136 (inactive)
CC(C)NCC(O)c1ccc(N)c(C#N)c1 (stereo unspecified) [Cimaterol] | 103 | 108 | 87.7 (inactive) | 102 (inactive)
CS(=N)(=O)CCC(N)C(=O)O [L-Methionine sulfoximine] | 103 | 94 | 92.5 (inactive) | 98.4 (inactive)
CN1C2CCC1CC(OC(c1ccccc1)c1ccccc1N)C2 (stereo unspecified) [Aminobenztropine] | 103 | 97.9 | 94.1 (inactive) | 90.2 (inactive)
COC1=CC(=O)OC(C=Cc2ccccc2)C1 (racemic) | 104 | 92 | 95.5 (inactive) | 83 (inactive)
N#CC(OC1OC(COC2OC(CO)C(O)C(O)C2O)C(O)C(O)C1O)c1ccccc1 (stereo unspecified) [Amygdalin] | 103 | 91.7 | 100 (inactive) | 90.7 (inactive)
COc1ccc2[nH]cc(CCN)c2c1.Cl [O-Methylserotonin hydrochloride] | 96.9 | 97.6 | 89.1 (inactive) | 106 (inactive)
CC(C)C1(NC(=O)C2CC3c4cccc5[nH]cc(c45)CC3N(C)C2)OC2(O)C3CCCN3C(=O)C(Cc3ccccc3)N2C1=O.CS(=O)(=O)O (stereo unspecified) [Dihydroergocristine mesylate] | 100 | 110 | 91.4 (inactive) | 88.3 (inactive)
C=CCN1CCC23c4c5ccc(O)c4OC2C(=NN=C2CCC4(O)C6Cc7ccc(O)c8c7C4(CCN6CC=C)C2O8)CCC3(O)C1C5 (stereo unspecified) [Naloxonazine] | 99.6 | 89 | 105 (inactive) | 117 (inactive)
NCCCP(=O)(O)O [3-Aminopropylphosphonic acid] | 97.9 | 90.3 | 95.4 (inactive) | 101 (inactive)
Cl.Cl.c1ccc(CCCN2CCN(CCOC(c3ccccc3)c3ccccc3)CC2)cc1 | 98.6 | 91.5 | 103 (inactive) | 102 (inactive)
NC(Cn1oc(=O)[nH]c1=O)C(=O)O (stereo unspecified) [Quisqualic acid] | 100 | 94.9 | 102 (inactive) | 92.7 (inactive)
Cl.Oc1cc2c(cc1O)C1c3ccccc3CNC1CC2 (stereo unspecified) [Dihydrexidine hydrochloride] | 96.3 | 118 | 82.7 (inactive) | 103 (inactive)
COc1ccc(C(CN(C)C)C2(O)CCCCC2)cc1 (stereo unspecified) [Venlafaxine] | 102 | 107 | 106 (inactive) | 110 (inactive)
CCC1C(C)=NN=C(c2ccc(OC)c(OC)c2)c2cc(OC)c(OC)cc21 (stereo unspecified) | 93.8 | 103 | 93.1 (inactive) | 90.9 (inactive)
